From article PMC4336329 (PLoS ONE, 2015)
Hit rate of the full screen: of about 310,000 compounds, about 14,000 (4.5%) showed an effect of 50% or more. Effects have a minus sign here. Shown is part of a subset that was picked to be rich in strong results.

What follows are compounds tested against human ether-à-go-go-related gene (hERG) potassium channel (human, UniProt Q12809) (assay: primary screen, population patch clamp on CHO cells stably expressing hERG; higher = less effect of the substance).
Chain of human ether-à-go-go-related gene (hERG) potassium channel (Q12809 whole entry, looked up): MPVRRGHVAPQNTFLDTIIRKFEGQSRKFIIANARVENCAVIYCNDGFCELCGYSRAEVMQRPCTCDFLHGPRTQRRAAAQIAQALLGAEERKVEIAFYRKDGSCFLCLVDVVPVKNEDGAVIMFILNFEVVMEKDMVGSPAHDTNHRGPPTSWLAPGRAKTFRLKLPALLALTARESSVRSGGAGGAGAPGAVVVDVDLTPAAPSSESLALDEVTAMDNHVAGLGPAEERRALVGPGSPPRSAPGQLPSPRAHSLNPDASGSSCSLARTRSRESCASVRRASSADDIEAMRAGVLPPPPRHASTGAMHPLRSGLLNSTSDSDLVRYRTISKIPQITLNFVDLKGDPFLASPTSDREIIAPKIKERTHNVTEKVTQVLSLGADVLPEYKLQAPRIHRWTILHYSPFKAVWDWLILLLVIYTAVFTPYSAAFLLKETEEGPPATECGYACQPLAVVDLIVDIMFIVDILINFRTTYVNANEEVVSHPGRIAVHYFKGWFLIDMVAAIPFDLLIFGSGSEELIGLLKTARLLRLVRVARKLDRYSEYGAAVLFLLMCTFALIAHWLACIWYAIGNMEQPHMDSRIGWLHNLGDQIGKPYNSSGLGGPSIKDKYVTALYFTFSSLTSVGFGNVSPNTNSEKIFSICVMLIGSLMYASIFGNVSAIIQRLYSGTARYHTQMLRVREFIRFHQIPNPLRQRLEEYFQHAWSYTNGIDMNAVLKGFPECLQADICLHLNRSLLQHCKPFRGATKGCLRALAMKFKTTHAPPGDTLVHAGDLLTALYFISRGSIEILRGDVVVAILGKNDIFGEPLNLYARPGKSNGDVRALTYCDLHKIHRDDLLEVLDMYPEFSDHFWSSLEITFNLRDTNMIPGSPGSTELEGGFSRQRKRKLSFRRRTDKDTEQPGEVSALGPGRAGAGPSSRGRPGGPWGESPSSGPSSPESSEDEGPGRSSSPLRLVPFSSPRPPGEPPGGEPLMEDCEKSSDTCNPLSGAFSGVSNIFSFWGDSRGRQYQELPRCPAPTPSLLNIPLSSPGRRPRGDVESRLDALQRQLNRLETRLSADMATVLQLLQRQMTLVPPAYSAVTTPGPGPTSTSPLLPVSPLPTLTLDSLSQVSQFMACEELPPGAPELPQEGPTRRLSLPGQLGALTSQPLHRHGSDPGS
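Note: peak tail current of the secondary pulse compared with the same well before compound.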

Row | SMILES | hERG current change (%, negative = inhibition) at 10uM [%]
1 | CC(=O)n1cc([C@@H]2C=C(C(=O)NCc3ccccc3)O[C@H](OCCCCO)C2)c2ccccc21 | -78.3
2 | CN(Cc1cn(C)nc1-c1ccc(Oc2ccccc2)cc1)Cc1cnc2ccccn12 | -54
3 | CCOc1ccc(S(=O)(=O)NCCC(=O)NCCc2ccc(C(C)C)cc2)cc1 | 3.89
4 | Cn1c(SCC(=O)c2ccccc2)nnc1-c1ccco1 | -39.5
5 | COc1cc(CNCCN2CCOCC2)ccc1OCc1ccc(Cl)cc1.Cl | -42.1
6 | CCCCc1ccc2[nH]cc(CCN)c2c1.Cl | -9.69
7 | COc1ccc(NC(=O)CN(C)C(=O)C2CC(=O)N(Cc3ccc(C)cc3)C2)cc1 (centres unmarked) | 4.41
8 | CCOC(=O)N1CCN(C(=O)CCN2C(=O)COc3ccccc32)CC1 | 0.87
9 | CC1CCN(c2nc3c(c(=O)n(C)c(=O)n3C)n2Cc2ccccc2)CC1 | -50
10 | N#Cc1c(SCC(=O)N2CCCCC2)nsc1SCC(=O)N1CCCCC1 | 16.5
11 | O=C(O)Cn1ccnc1 | 4.81
12 | O=S(=O)(c1cnc[nH]1)N1CCN(c2ccc(F)cc2)CC1 | -3
13 | CCOc1cc(C(=S)N2CCCCC2)ccc1OS(=O)(=O)c1ccc(Cl)cc1 | -1.37
14 | Cc1ccc(S(=O)(=O)N(CC(=O)NCC2CCCO2)Cc2cccc(C)c2)cc1 (centres unmarked) | -60.5
15 | CC(=O)Nc1ccc(S(=O)(=O)N2CCCC(C(=O)N3CCN(c4ccccc4)CC3)C2)cc1 (centres unmarked) | -50.9
16 | Cc1ccc(CNC(=O)C2CCCN(c3nn4c(=O)cc(C)nc4s3)C2)cc1 (centres unmarked) | -31.1
17 | CCn1c2ccccc2c2cc(CN3CCN(Cc4cc(OC)ccc4O)CC3)ccc21.O=C(O)C(=O)O | 7.15
18 | COc1ccc(C2C(C(=O)N3CCC(C(N)=O)CC3)CC(=O)N2c2ccc(OC)cc2)cc1 (centres unmarked) | -1.19
19 | Oc1c(C(c2cccs2)N2CCN(c3cccc(Cl)c3)CC2)sc2ncnn12 (centres unmarked) | -26.5
20 | COc1ccc(C(=O)NCc2ccc(N3CCN(C(=O)OC(C)(C)C)CC3)cc2)cc1 | -12.7

Row | SMILES | hERG current change (%, negative = inhibition) at 10uM [%]
21 | Cc1nc2nc(C)c(CCC(=O)N3CCOCC3)c(C)n2n1 | -21
22 | CCCC(=O)Nc1ccc(C(=O)NNC(=O)c2cccs2)cc1 | 12.2
23 | Cc1ccc(C)c(NC(=O)CN(C)C(=O)c2ccc(-n3cncn3)c([N+](=O)[O-])c2)c1 | -26.7
24 | C/C(=N/NS(=O)(=O)c1cccc([N+](=O)[O-])c1)c1c[nH]c2ccccc12 | 13
25 | COc1ccc(C(CNC(=O)c2oc3ccc(Br)cc3c2C)N2CCCCC2)cc1 (centres unmarked) | -13.3
26 | CC(C)CNC(=O)COC(=O)/C=C/c1ccccc1[N+](=O)[O-] | 5.61
27 | Cc1cccc(N2C(=O)CN(Cc3sccc3C)C2=S)c1 | -7.83
28 | CCCNc1ccc(C(=O)OCC)cc1[N+](=O)[O-] | -6.67
29 | COc1ccc(C(CNC(=O)c2oc3ccc(OC)cc3c2C)N2CCCC2)cc1 (centres unmarked) | -67.5
30 | COCCN1CCN(C(=O)c2ccc3oc(CCc4ccccc4)nc3c2)CC1 | -30.1
31 | Cc1cccc(N2CCN(S(=O)(=O)c3ccc4c(c3)CCC(=O)N4)CC2C)c1 (centres unmarked) | -8.91
32 | COC(=O)c1ccc2c(=O)n(CC3CCCO3)c(SCC(=O)Nc3ccccc3OC)nc2c1 (centres unmarked) | -4.41
33 | COC(c1ccccc1)c1nnc(CCC(=O)NC2C3CC4CC(C3)CC2C4)o1 (centres unmarked) | -3.85
34 | O=C(CN(Cc1ccc(Br)cc1)S(=O)(=O)c1ccccc1)NCc1ccncc1 | -68.8
35 | Cl.O=C(CN1C2=NCCCN2c2ccccc21)c1ccc(Cl)cc1Cl | -79.6
36 | CN(Cc1cccc(F)c1)C(=O)c1cc(S(=O)(=O)N2CCOCC2)ccc1N1CCCC1 | -24.5
37 | O=C(Nc1c(F)cccc1F)c1cnc(N2CCN(c3ccccn3)CC2)c2ccccc12 | -4.56
38 | O=C(Nc1ccccc1Oc1ccccc1)C1CC1 | 12.2
39 | CCOc1ccc(NC(=O)NCC2CCN(Cc3ccc(F)cc3)CC2)cc1 | -76.4
40 | COc1ccccc1NC(=O)c1ccc(Br)o1 | -6.16

Row | SMILES | hERG current change (%, negative = inhibition) at 10uM [%]
41 | CCc1ccc(NC(=O)CSc2ccc(-c3ccco3)nn2)cc1 | -16.6
42 | CCOC(=O)CC(=O)CSc1nc(-c2cccnc2)ccc1C#N | 17.5
43 | COc1c(F)c(F)c(C(=O)Nc2ccc(N3CCN(Cc4ccccc4)CC3)cc2)c(F)c1F | -14.6
44 | Cc1nc(-c2cccnc2)sc1C(=O)Nc1ccc(Cl)cc1 | -29.2
45 | COc1cccc(NC(=O)CN2CCN(CC(=O)Nc3ccccc3Cl)CC2)c1 | -61
46 | O=C(NCC1CCCO1)c1onc(CSc2ccccc2)c1C(=O)O (centres unmarked) | 10.1
47 | CN(Cc1ccccc1)Cc1nc2c(c(=O)n(C)c(=O)n2C)n1CCc1ccccc1 | -48.3
48 | CCOc1ccc2nc(NCCNC(=O)C3CC3)c(C)cc2c1 | -63.7
49 | CCNC(=O)N1CCC(n2nccc2NC(=O)CCOc2ccccc2)CC1 | 9.99
50 | O=C(Nc1ccccc1)C1CCCN(C(=O)c2ccc(F)cc2)C1 (centres unmarked) | -51.8
51 | COc1ccc(CCC(=O)NC2CCCN(Cc3ccc(Cl)cc3)C2)cc1OC (centres unmarked) | -48.2
52 | COc1ccc(C(CNC(=O)c2ccco2)N2CCCCC2)cc1 (centres unmarked) | -5.74
53 | Cc1c(-c2ccccc2)[n+](=O)c(-c2ccco2)c(C)n1[O-] | 7.02
54 | O=C(CNC(=O)c1sc2ccccc2c1Cl)OCc1ccccc1 | 3.28
55 | Cn1cc(C(=O)c2ccc(Cl)cc2Cl)cc1C(=O)N/N=C(\N)COc1cccc(C(F)(F)F)c1 | -4.61
56 | Cl.c1ccc2c(c1)oc1c(NCCCN3CCOCC3)ncnc12 | -22.4
57 | C=CCn1c(SCC(=O)Nc2cc(C)on2)nc2sc3c(c2c1=O)CCCC3 | -4
58 | CNC(=O)COc1coc(CN2CCN(C(=O)c3ccco3)CC2)cc1=O | 7.13
59 | COc1ccc2c(CC(=O)OCC(=O)Nc3ccc(C)cc3)coc2c1 | -1.56
